Among the data in PubChem BioAssay (NCI) are growth values, retold here.

The structures appear in SMILES notation. Compounds without any hit were thinned out: in the full panel of roughly 83,000, 20% have a hit.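 Compound tested at a single concentration for 48 hours in 96-well plates; a percent growth value below 10 was scored as active.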 A number with no mark means an inactive call. Calls of active or inactive are those of the source.

Test systems include HCT-15 colon; HT29 colon; SNB-75 CNS; SNB-19 CNS; U251 CNS; PC-3 prostate; SK-MEL-5 melanoma; UACC-62 melanoma; SK-MEL-28 melanoma; SK-MEL-2 melanoma; EKVX NSCLC; SN12C renal; UO-31 renal; TK-10 renal; ACHN renal; CAKI-1 renal; A498 renal; CCRF-CEM leukemia; MOLT-4 leukemia; LOX IMVI melanoma.
Test in all cases: NCI-60 one-dose screen, 48 h (100 = growth as untreated, 0 = no growth, -100 = all killed)
Details in all cases: 10 µM

Consider `COc1cc(/C=C/C(=O)c2cc(OC)c(OC)c(OC)c2)ccc1Oc1nc(Nc2ccc(F)cc2)nc(N(C)C)n1`, for which the growth in the assay with HCT-15 colon is -40.3% (active); in the assay with HT29 colon it was -50.9% (active); in the assay on SNB-75 CNS, -64.8% (active); with SNB-19 CNS, -46.7% (active); in the assay on U251 CNS it was -72.9% (active); in the assay with PC-3 prostate it was -20% (active). Moreover, the growth was -76.2% (active) in the assay on SK-MEL-5 melanoma; -80.7% (active) with UACC-62 melanoma; -72.1% (active) in the assay with SK-MEL-28 melanoma; -49.4% (active) in the assay on SK-MEL-2 melanoma; 20.6% in the assay with EKVX NSCLC; -89.3% (active) in the assay with SN12C renal. Further, the growth with UO-31 renal was -100% (active); in the assay on TK-10 renal, 28.6%; with ACHN renal it was -82.3% (active); in the assay with CAKI-1 renal, 11.5%; in the assay with A498 renal, -1.01% (active); with CCRF-CEM leukemia it was 3.77% (active). Further, the growth in the assay with MOLT-4 leukemia was 4.87% (active).

Regarding `COc1ccc(C(=O)/C=C/c2ccc(Cl)c(C(F)(F)F)c2)cc1S(N)(=O)=O`, the growth was -99.9% (active) in the assay on HCT-15 colon; -76.9% (active) with HT29 colon; -33.7% (active) in the assay on SNB-75 CNS; -100% (active) in the assay on SNB-19 CNS; -68.7% (active) in the assay with U251 CNS; -48.2% (active) in the assay on PC-3 prostate. Besides, the growth with SK-MEL-5 melanoma was -89.4% (active); in the assay on UACC-62 melanoma it was -98.7% (active); in the assay on SK-MEL-28 melanoma, -100% (active); with SK-MEL-2 melanoma, -83.1% (active); with EKVX NSCLC it was -98.2% (active); in the assay on SN12C renal, -100% (active). The growth in the assay on UO-31 renal is -99.6% (active); with TK-10 renal, -96.3% (active); in the assay on ACHN renal, -100% (active); in the assay with CAKI-1 renal it was -100% (active); with A498 renal it was -30.3% (active); in the assay on CCRF-CEM leukemia, 4.6% (active). Further, in the assay on MOLT-4 leukemia, the growth is 8.09% (active).

With `CN(C)c1cccc2c(S(=O)(=O)Nc3cccc(-c4csc(NC(=O)CCCCCN5CCN(c6cc7c(cc6F)C(=O)N(C6CCC(=O)NC6=O)C7=O)CC5)n4)c3)cccc12` (centres undefined), the growth in the assay with HCT-15 colon was 77.9%; in the assay with HT29 colon, 92.3%; in the assay with SNB-75 CNS, 60.5%; with SNB-19 CNS, 92.8%; with U251 CNS it was 94.4%; with PC-3 prostate, 78.5%. Moreover, the growth with UACC-62 melanoma was 83.1%; in the assay on LOX IMVI melanoma, 91.8%; in the assay on SK-MEL-28 melanoma, 104%; with SK-MEL-2 melanoma, 108%; with EKVX NSCLC, 80.8%; in the assay on SN12C renal, 85.8%. For the same molecule, the growth in the assay with UO-31 renal was 70%; in the assay with TK-10 renal it was 97.4%; in the assay on ACHN renal, 97.8%; in the assay on CAKI-1 renal, 79.4%; in the assay with A498 renal, 95.7%; with CCRF-CEM leukemia it was 66.3%.

Turning to `COc1cc2c(c(OC)c1OC)C(=O)CC(c1cccc(NC(=O)c3cccc(N)c3)c1)O2` (centres undefined), the growth is 64.9% in the assay on HCT-15 colon; 94.7% in the assay on HT29 colon; 77.6% with SNB-75 CNS; 86.1% in the assay with SNB-19 CNS; 81.1% in the assay on U251 CNS; 70.9% in the assay with PC-3 prostate. Besides, the growth was 61.9% with SK-MEL-5 melanoma; 70.2% with UACC-62 melanoma; 100% in the assay with SK-MEL-28 melanoma; 85.2% with SK-MEL-2 melanoma; 91.9% with EKVX NSCLC; 74.3% in the assay with SN12C renal. The growth was 58.6% with UO-31 renal; 118% in the assay with TK-10 renal; 84.6% in the assay with ACHN renal; 65.9% with CAKI-1 renal; 98.8% in the assay on A498 renal; 49.4% in the assay on CCRF-CEM leukemia. Also, the growth in the assay on MOLT-4 leukemia was 43.1%.

For `O=C(CSc1nnc(-c2c[nH]c3ccccc23)n1-c1ccccc1)c1ccc(Cl)cc1`, the growth was 73.3% in the assay on HCT-15 colon; 42.6% in the assay on HT29 colon; 54.7% in the assay on SNB-75 CNS; 40% in the assay on SNB-19 CNS; 30.1% with U251 CNS; 60.4% in the assay on PC-3 prostate. In addition, the growth with SK-MEL-5 melanoma was 78.2%; in the assay with UACC-62 melanoma it was 52.8%; with SK-MEL-28 melanoma, 68.3%; with SK-MEL-2 melanoma it was 33.7%; in the assay on EKVX NSCLC, 25.6%; with SN12C renal, 64.6%. In addition, the growth with UO-31 renal was 54.8%; in the assay with TK-10 renal it was 84%; with ACHN renal, 57.5%; with CAKI-1 renal it was 64.5%; with A498 renal it was 57.3%; in the assay on CCRF-CEM leukemia, 92.7%. In addition, in the assay with MOLT-4 leukemia, the growth is 104%.

For `COC[C@@H](CC(C)C)N=C1N/C(=C\c2ccc3ncsc3c2)C(=O)N1C`, the growth was 2.01% (active) with HCT-15 colon; 6.85% (active) in the assay on HT29 colon; 27.5% in the assay with SNB-75 CNS; 14.6% in the assay on SNB-19 CNS; 15.4% in the assay with U251 CNS; 23.6% with PC-3 prostate. Moreover, the growth in the assay on SK-MEL-5 melanoma is -57.3% (active); in the assay with UACC-62 melanoma, -64.9% (active); in the assay on SK-MEL-28 melanoma, -1.69% (active); in the assay with SK-MEL-2 melanoma it was -82.2% (active); in the assay with EKVX NSCLC it was 15%; with SN12C renal it was 9.83% (active). For the same molecule, the growth with UO-31 renal was -19.4% (active); in the assay with TK-10 renal it was 27.4%; in the assay with ACHN renal, -1.55% (active); in the assay on CAKI-1 renal, 2.83% (active); with A498 renal, -15.4% (active); in the assay with CCRF-CEM leukemia, 7.03% (active). For the same molecule, in the assay with MOLT-4 leukemia, the growth is 9.06% (active).

For the molecule `Cc1ccc(/C(N)=N/c2sc(-c3ccccc3)nc2-c2ccccc2)cc1`, the growth in the assay on HCT-15 colon is 46.1%; in the assay with HT29 colon, 50.6%; in the assay with SNB-75 CNS, 82.4%; in the assay on SNB-19 CNS it was 97.3%; with U251 CNS it was 75.1%; in the assay with PC-3 prostate it was 90.6%. The growth with SK-MEL-5 melanoma was 89.2%; with UACC-62 melanoma, 74.6%; in the assay on SK-MEL-28 melanoma, 81.5%; with SK-MEL-2 melanoma, 90.7%; with EKVX NSCLC, 74.2%; in the assay on SN12C renal, 77.8%. Also, the growth in the assay with UO-31 renal is 69.9%; in the assay with TK-10 renal, 100%; with ACHN renal, 76.3%; in the assay on CAKI-1 renal it was 59.8%; with A498 renal, 91.1%; in the assay with CCRF-CEM leukemia, 26.7%. In addition, in the assay with MOLT-4 leukemia, the growth was 51.5%.

Take `Cc1ccc(F)cc1N/C=c1\s/c(=C(\C#N)C(=O)Nc2ccccc2)n(-c2ccccc2)c1=O`: the growth was 64.9% in the assay with HCT-15 colon; 72.9% in the assay on HT29 colon; 3.2% (active) in the assay with SNB-75 CNS; 36.2% in the assay on SNB-19 CNS; 74.2% in the assay with U251 CNS; 74.5% in the assay on PC-3 prostate. Besides, the growth was 71.8% in the assay with SK-MEL-5 melanoma; 98.2% in the assay on UACC-62 melanoma; 95.7% with SK-MEL-28 melanoma; 94.7% in the assay with SK-MEL-2 melanoma; 46.9% with SN12C renal; 45.5% in the assay on UO-31 renal. For the same molecule, the growth is 84.4% with TK-10 renal; -20.1% (active) with ACHN renal; 19.8% in the assay on CAKI-1 renal; -16.7% (active) in the assay with A498 renal; 84.7% in the assay with CCRF-CEM leukemia; 90.3% in the assay with MOLT-4 leukemia.

Turning to `O=C(CSc1nnc(-c2c[nH]c3ccccc23)n1-c1ccccc1)Nc1ccc(C(=O)/C=C/c2ccc(Cl)cc2)cc1`, the growth is 59.3% with HCT-15 colon; 86.4% in the assay with HT29 colon; 80% in the assay on SNB-75 CNS; 73.1% in the assay with SNB-19 CNS; 73.9% in the assay on U251 CNS; 58.9% in the assay on PC-3 prostate. Moreover, the growth with SK-MEL-5 melanoma was 83.3%; in the assay with UACC-62 melanoma, 62.8%; in the assay on SK-MEL-28 melanoma, 84.1%; with SK-MEL-2 melanoma, 87.6%; with EKVX NSCLC it was 59%; in the assay on SN12C renal, 83%. Besides, the growth is 45.8% in the assay on UO-31 renal; 91.8% in the assay with TK-10 renal; 68.4% with ACHN renal; 68.2% with CAKI-1 renal; 90.7% in the assay on A498 renal; 83.7% in the assay on CCRF-CEM leukemia. In addition, the growth in the assay with MOLT-4 leukemia is 58.8%.
